Results reported in PubChem BioAssay.
The list shows a part of the results. Active and inactive are the calls of the source.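 Rule for the calls, unless noted: active = inhibition above the mean over all tested compounds plus 3 SD, which no compound reached; inactive = the rest.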

What was measured:
[1] = molecular target: Serine protease HTRA1 (Homo sapiens) (UniProt Q92743); test: confirming inhibition of human HTRA1 – biochemical, fluorescence polarization, confirmation (AID 540248;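 active = mean inhibition over three repeats above a set limit taken from the earlier primary screen, cut at about 37% in these data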;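 note: 0% = HTRA1 with DMSO and 100% = wells lacking HTRA1; inhibitors block probe binding so polarization drops and inhibition rises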); conditions: recombinant HTRA1, FP-rhodamine activity-based probe, at 5.96 µM, hits give high values
[2] = system: HIV-1 integrase (multimerization); test: stimulation of HIV-1 integrase oligomerization – biochemical, TR-FRET, counter-screen for LEDGF/p75 integration inhibitor project (AID 1053131; in the data active = activation above about 8.9%); conditions: TR-FRET HIV-1 integrase multimerization, at 7.7 µM, hits give high values
[3] = compounds disturbing TR-FRET signal readout – biochemical, HIV-1 IN multimerization, artefact control for LEDGF/p75-dependent integration inhibitor project, confirmation (AID 1053135); conditions: TR-FRET optical interference counterscreen, at 7.7 µM, hits give high values;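 note: 0% = integrase with antibodies and DMSO and 100% = antibodies without integrase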
[4] = system: HIV-1 integrase / human LEDGF/p75 complex; test: blockers of LEDGF/p75-dependent integrase activity – biochemical, TR-FRET, confirmation (AID 1053136; in the data active = inhibition above about 14%); conditions: TR-FRET LEDGF/p75-dependent HIV-1 integration, at 3.7 µM, hits give high values
[5] = potentiators of IFN-gamma STAT1 reporter activity – cell-based, HTS, luciferase reporter, confirmation (AID 1262;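 active = activation above a set limit carried over from the earlier primary STAT1 screen, cut at about 140% in these data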;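 note: simple ratio to median IFN-gamma plus DMSO wells so 0% means no light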); conditions: NIH 3T3 STAT1-luciferase reporter, IFN-gamma potentiation, luminescence; at 5.7 µM; hits give high values; 100% = IFN-gamma EC80 alone, no compound
[6] = enhancement of NF-kB transcriptional signalling – cell-based, HEK293T, luciferase luminescence, TNF-alpha, counter-screen for STAT1 activator project (AID 1306;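 active = activation above the mean of solvent-only control wells plus 3 SD, set per campaign, cut at about 130% in these data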;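 note: TNF-alpha given at a submaximal dose yielding about 80% of full reporter signal; values are well signal over median control so 100% means no change and 0% no light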); conditions: HEK293T NF-kB luciferase reporter, TNF-alpha stimulated, at 5.7 µM, hits give high values, 100% = TNF-alpha with vehicle only
[7] = molecular target: Signal transducer and activator of transcription 3 (Homo sapiens) (UniProt P40763); test: enhancers of IL-6 STAT3 transcription – U3A cells, luciferase, luminescence, counter-screen for STAT1 activator project, confirmation (AID 1316;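 active = activation above the solvent-only control well mean plus 3 SD, set per plate batch, cut at about 110% in these data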;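 note: 0% = no luminescence and 100% = median IL-6 plus DMSO wells; higher means more STAT3 reporter activation so hits are non-selective activators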); conditions: U3A cells STAT3-luciferase reporter, IL-6, luminescence; at 5.7 µM; hits give high values; 100 = IL-6 alone, no compound effect; cells lack STAT1
[8] = BSA probe fluorescence interference – biochemical, TAMRA-labeled BSA, counter-screen for TCR-CD3 interaction inhibitor project (AID 652035; in the data active = inhibition above about 23%;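 note: 0% = buffer low control and 100% = reference high control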); conditions: TAMRA-labeled BSA probe fluorescence counterscreen; at 9.4 µM; hits give high values
[9] = system: T-cell receptor (TCR)-CD3 interaction, human; test: blockers of TCR binding to CD3 – biochemical, fluorescence, TAMRA-labeled TCR probe, confirmation (AID 652036; in the data active = inhibition above about 19%); conditions: TAMRA-labeled TCR probe fluorescence binding assay; at 9.4 µM; hits give high values
[10] = molecular target: Toll-like receptor 9 (Homo sapiens) (UniProt Q9NR96); test: disruptors of TLR9 binding to MyD88 – cell-based, CHO, BLA complementation, fluorescence, triplicate, confirmation (AID 540250;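 active = mean inhibition across three repeats above about 21% taken from the earlier screen, limit read from the data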;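 note: blue over green emission ratio reports constitutive TLR9 MyD88 association via BLA complementation; 0% = DMSO vehicle wells and 100% = clavulanate BLA inhibitor wells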); conditions: CCF4 FRET ratio, at 4.98 µM, hits give high values
[11] = BLA reporter readout interference – cell-based, fluorescence, artefact control for TLR9-MyD88 binding inhibitor project (AID 540251;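 active = mean inhibition above a 50% cutoff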;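 note: counterscreen of TLR9-MyD88 hits on CMV-driven BLA in CHO-K1 cells; 0% = DMSO alone and 100% = clavulanate blocking BLA; higher means less blue over green ratio so more BLA blockade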); conditions: CHO-BLA cells, CCF4 FRET ratio, at 4.98 µM, hits give high values
[12] = CHO cell viability loss – luminescence, single concentration, cytotoxicity control for TLR9-MyD88 binding inhibitor project (AID 588336; in the data active = inhibition above about 11%); conditions: TLR9-MyD88 CHO cells cytotoxicity, at 4.98 µM, hits give high values
[13] = molecular target: Photoreceptor-specific nuclear receptor (Homo sapiens) (UniProt Q9Y5X4); test: retest of NR2E3-NCOR disrupting agonists – cell-based, luminescence, CHO-S two-hybrid, confirmation (AID 624378;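 active = average inhibition above a cutoff equal to the mean inhibition of all tested compounds plus one SD, cut at about 70% in these data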;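 note: 0% = DMSO in NR2E3 cells and 100% = DMSO in cells lacking NR2E3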); conditions: CHO-S mammalian two-hybrid NR2E3-NCOR, luciferase luminescence; at 3.98 µM; hits give high values
[14] = nonselective effects on VP16 transactivation – cell-based, luminescence, CHO-S, high throughput, counter-screen for NR2E3 agonist project, confirmation (AID 624379;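 active = mean inhibition above a cutoff equal to the average over all tested compounds plus one standard deviation, cut at about 70% in these data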;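 note: 0% = DMSO with VP16-transfected cells and 100% = DMSO with cells lacking VP16; higher means less reporter light so more repression of VP16 activity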); conditions: CHO-S GAL4-VP16 luciferase reporter, at 3.98 µM, hits give high values
[15] = reduced OD of V66 E. coli with T4 gene 2 phage – absorbance, RecBCD inhibitor project, confirmation (AID 651982;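 active = mean inhibition over triplicates exceeding the hit threshold derived in the original primary screen, cut at about 11% in these data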); conditions: E. coli V66 + T4 2- phage, growth OD; at 11.9 µM; hits give high values
[16] = bacterial growth inhibition – absorbance, high throughput, counter-screen for RecBCD inhibitor project (AID 651983; in the data active = inhibition above about 20%;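 note: E. coli strain V66 grown with compound alone and no phage infection; 0% = bacteria with DMSO vehicle only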); conditions: E. coli viability, absorbance (OD) growth; at 11.9 µM; hits give high values
[17] = reduced optical density, T4-challenged addAB+ bacteria – absorbance, E. coli V3065, T4 phage, counter-screen for RecBCD inhibitor project, confirmation (AID 651984;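 active = mean inhibition above the solvent-only control wells' mean plus 3 SD, cut at about 22% in these data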;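 note: higher means less bacterial growth from phage killing when AddAB is blocked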); conditions: E. coli expressing H. pylori AddAB + T4 phage, OD growth; at 11.9 µM; hits give high values; gene 2 mutant T4, recBCD-deleted host
[18] = VP16-driven transactivation reporter suppression – cell-based, luminescence, HEK293, counter-screen for COUP-TFII antagonist project (AID 687007; in the data active = inhibition above about 13%); conditions: HEK293 Gal4-VP16 luciferase reporter, at 8.5 µM, hits give high values
[19] = molecular target: COUP transcription factor 2 (Homo sapiens) (UniProt P24468); test: retest of COUP-TFII reporter suppressors – cell-based, luciferase reporter, HEK293, triplicate, confirmation (AID 687008;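 active = mean inhibition over three repeats above a set limit taken from the earlier primary screen, cut at about 38% in these data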;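 note: 100% = cells given the luciferase reporter alone without the COUP-TF2 vector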); conditions: HEK293 NGFI-A luciferase reporter, luminescence; at 8.5 µM; hits give high values
[20] = molecular target: Receptor-interacting serine/threonine-protein kinase 2 (Homo sapiens) (UniProt O43353); test: inhibitors of RIPK2 association with NOD2 – fluorescence, CHO cells, BLA complementation, triplicate, confirmation (AID 624370;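 active = mean inhibition across replicates above a set limit taken from the earlier primary screen, cut at about 21% in these data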;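 note: 0% = DMSO-only wells and the high end = clavulanate BLA-blocked wells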); conditions: CCF4 FRET, at 4.98 µM, hits give high values
[21] = BLA reporter readout interference – cell-based, CHO-K1 CMV-bla, CCF4 FRET, fluorescence, artefact control for NOD2-RIPK2 interaction inhibitor project, confirmation (AID 624371;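 active = mean inhibition above the low-control mean inhibition plus three low-control SD, cut at about 11% in these data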;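 note: 0% = DMSO only wells and 100% = clavulanate high control wells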); conditions: CCF4 FRET ratio, counterscreen, at 4.98 µM, hits give high values
[22] = molecular target: (Lyso)-N-acylphosphatidylethanolamine lipase (Mus musculus) (UniProt Q8VD66); test: mouse ABHD4 hydrolase blockers, triplicate – biochemical, fluorescence polarization, confirmation (AID 720658;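 active = mean inhibition across replicates above the hit cutoff set in the primary screen, cut at about 30% in these data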;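 note: 0% = wild-type ABHD4 with DMSO and 100% = catalytically dead S159A mutant with DMSO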); conditions: purified mABHD4, FP-Rh probe fluorescence polarization; at 8.92 µM; hits give high values
[23] = system: TLR4-MyD88 interaction (human), BLA complementation; test: disruptors of TLR4 binding to MyD88 – cell-based, HeLa CL3-4, BLA complementation, FRET ratio, confirmation (AID 941;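 active = mean inhibition across three repeat runs above about 25% carried over from the earlier screen, limit read from the data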;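 note: plate controls were DMSO only for no effect and clavulanic acid blocking BLA at full dose for full effect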); conditions: CCF4 FRET ratio, at 8.4 µM, hits give high values
[24] = BLA reporter interference in HeLa cells – cell-based, full-length BLA, CCF4 FRET ratio, artefact control for TLR4-MyD88 binding inhibitor project, confirmation (AID 1237;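 active = mean inhibition over three repeats above about 26% taken from the earlier screen, limit read from the data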;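 note: HeLa cells stably expressing beta-lactamase reporter as counterscreen for TLR4-MyD88 inhibitors; 0% = DMSO and 100% = clavulanic acid full inhibition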); conditions: at 8.4 µM, hits give high values
[25] = molecular target: Sphingosine 1-phosphate receptor 4 (Homo sapiens) (UniProt O95977); test: blockers of human S1P4 signalling – cell-based, confirmation (AID 1524; in the data active = inhibition above about 30%); conditions: S1P4-expressing cell line, antagonist mode, reporter read-out; at 4.98 µM; hits give high values
[26] = molecular target: Sphingosine 1-phosphate receptor 1 (Homo sapiens) (UniProt P21453); test: blockade of human S1P1 receptor – cell-based, counter-screen for S1P4 antagonist project (AID 1564; in the data active = inhibition above about 40%;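 note: receptor stimulated with S1P near its EC80; 0% = agonist stimulated wells and 100% = vehicle only wells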); conditions: cell-based S1P1 antagonist counterscreen, at 4.98 µM, hits give high values
[27] = blockers of IL-6 STAT3 signaling – U3A cells, luciferase, luminescence, confirmation (AID 1265;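 active = inhibition above the hit cutoff computed for the primary STAT3 screen, cut at about 44% in these data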;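 note: 0% = IL-6 plus DMSO and 100% = IL-6 plus nifuroxazide control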); conditions: IL-6 STAT3 luciferase reporter, at 5.7 µM, hits give high values, cell line lacks STAT1
[28] = inhibition of TNF-alpha-driven NF-kB transcription – cell-based, HEK293T, luciferase, TNF-alpha stimulus, counter-screen for STAT3 inhibitor project, confirmation (AID 1308;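 active = inhibition above the mean of solvent-only control wells plus 3 SD, cutoff set per campaign, cut at about 13% in these data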;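 note: 0% = TNF-alpha with DMSO and 100% = TNF-alpha with MG high control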); conditions: HEK293T NF-kB luciferase reporter, TNF-alpha induced; at 5.7 µM; hits give high values
[29] = inhibition of STAT1-driven transcription – cell-based, NIH 3T3, luciferase luminescence, IFN-gamma, counter-screen for STAT3 inhibitor project, confirmation (AID 1317;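 active = inhibition above the mean plus 3 SD of solvent-only control wells, limit set per screening run, cut at about 16% in these data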;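 note: 0% = DMSO with IFN-gamma and 100% = nifuroxazide control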); conditions: NIH 3T3 STAT1-luciferase reporter, IFN-gamma induced, at 5.7 µM, hits give high values
[30] = molecular target: Peroxisome proliferator-activated receptor gamma (Homo sapiens) (UniProt P37231); test: retested PPARg-SRC-2 recruitment enhancers – biochemical, HTS, confirmation (AID 1297; in the data active = activation above about 22%;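 note: 0% = vehicle alone and 100% = reference agonist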); conditions: biochemical SRC-2 recruitment by PPARgamma; at 8 µM; hits give high values
[31] = molecular target: Peroxisome proliferator-activated receptor gamma (Homo sapiens) (UniProt P37231); test: retest of SRC-1 recruitment enhancers for PPARgamma – biochemical, confirmation (AID 1300; in the data active = activation above about 20%;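 note: 0% = vehicle wells and 100% = reference agonist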); conditions: PPARgamma–SRC-1 coactivator recruitment biochemical assay; at 8 µM; hits give high values
[32] = molecular target: Peroxisome proliferator-activated receptor gamma (Homo sapiens) + Nuclear receptor coactivator 3 (Homo sapiens) (UniProt P37231+Q9Y6Q9); test: agonists promoting SRC-3 binding to PPARgamma – biochemical, confirmation (AID 1301; in the data active = activation above about 24%;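 note: 0% = vehicle wells and 100% = reference agonist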); conditions: biochemical PPARgamma-SRC-3 coactivator recruitment, agonist mode; at 8 µM; hits give high values
[33] = molecular target: Protein-arginine deiminase type-4 (Homo sapiens) (UniProt Q9UM07); test: protein arginine deiminase 4 blockade, retest – biochemical, fluorescence polarization, confirmation (AID 488796;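 active = mean inhibition across replicates above the hit cutoff set by the earlier primary screen, cut at about 15% in these data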;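 note: inhibitors block active-site labeling by the probe so polarization falls; 0% = PAD4 with probe and DMSO and 100% = probe without PAD4 enzyme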); conditions: recombinant PAD4, RCA probe fluorescence polarization; at 6.36 µM; hits give high values
Protein-arginine deiminase type-4 (Homo sapiens), sequence (Q9UM07 whole entry, looked up): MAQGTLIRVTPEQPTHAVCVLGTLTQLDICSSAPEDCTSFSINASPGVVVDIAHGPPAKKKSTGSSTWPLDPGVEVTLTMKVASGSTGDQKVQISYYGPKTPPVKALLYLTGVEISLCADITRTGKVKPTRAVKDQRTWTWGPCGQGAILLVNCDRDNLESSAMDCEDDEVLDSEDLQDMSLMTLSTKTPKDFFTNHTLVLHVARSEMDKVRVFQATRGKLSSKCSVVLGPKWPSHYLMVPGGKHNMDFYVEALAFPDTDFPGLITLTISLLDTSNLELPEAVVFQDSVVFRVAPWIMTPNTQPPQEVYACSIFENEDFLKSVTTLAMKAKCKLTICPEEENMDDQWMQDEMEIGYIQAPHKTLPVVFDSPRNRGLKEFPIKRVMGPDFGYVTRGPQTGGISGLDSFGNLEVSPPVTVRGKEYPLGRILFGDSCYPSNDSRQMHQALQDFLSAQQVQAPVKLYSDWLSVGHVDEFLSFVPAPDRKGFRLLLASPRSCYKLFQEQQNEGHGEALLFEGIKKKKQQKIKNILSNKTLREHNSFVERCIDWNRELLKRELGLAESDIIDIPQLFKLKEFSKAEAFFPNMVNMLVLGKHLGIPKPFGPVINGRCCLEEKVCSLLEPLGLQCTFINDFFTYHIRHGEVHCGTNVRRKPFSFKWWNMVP

Toll-like receptor 9 (Homo sapiens), sequence (Q9NR96 whole entry, looked up): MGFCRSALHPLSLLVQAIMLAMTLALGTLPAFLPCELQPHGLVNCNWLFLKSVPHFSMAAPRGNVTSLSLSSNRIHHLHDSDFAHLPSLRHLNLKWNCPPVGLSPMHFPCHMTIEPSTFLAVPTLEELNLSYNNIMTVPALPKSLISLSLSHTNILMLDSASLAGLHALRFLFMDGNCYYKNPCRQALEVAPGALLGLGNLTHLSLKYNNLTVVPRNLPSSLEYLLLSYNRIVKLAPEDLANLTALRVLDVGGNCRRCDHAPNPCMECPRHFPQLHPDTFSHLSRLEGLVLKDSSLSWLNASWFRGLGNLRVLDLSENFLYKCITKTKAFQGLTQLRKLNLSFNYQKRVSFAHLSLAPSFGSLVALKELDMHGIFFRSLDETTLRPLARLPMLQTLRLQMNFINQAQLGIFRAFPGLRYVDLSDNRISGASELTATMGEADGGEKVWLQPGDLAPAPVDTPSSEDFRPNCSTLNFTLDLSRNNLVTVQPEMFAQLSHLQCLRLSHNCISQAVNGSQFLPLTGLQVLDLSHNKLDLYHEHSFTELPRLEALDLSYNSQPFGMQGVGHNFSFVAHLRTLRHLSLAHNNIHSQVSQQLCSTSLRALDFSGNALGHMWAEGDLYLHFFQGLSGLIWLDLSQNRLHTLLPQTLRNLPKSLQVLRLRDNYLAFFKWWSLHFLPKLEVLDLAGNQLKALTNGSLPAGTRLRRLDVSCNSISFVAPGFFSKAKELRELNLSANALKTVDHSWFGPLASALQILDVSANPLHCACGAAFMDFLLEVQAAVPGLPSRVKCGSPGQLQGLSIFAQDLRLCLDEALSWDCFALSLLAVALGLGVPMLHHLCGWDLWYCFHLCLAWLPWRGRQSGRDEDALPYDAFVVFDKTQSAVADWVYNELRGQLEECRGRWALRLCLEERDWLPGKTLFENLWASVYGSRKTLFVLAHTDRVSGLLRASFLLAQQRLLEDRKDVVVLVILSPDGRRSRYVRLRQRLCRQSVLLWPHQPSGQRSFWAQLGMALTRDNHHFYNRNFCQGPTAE
Receptor-interacting serine/threonine-protein kinase 2 (Homo sapiens), sequence (O43353 whole entry, looked up): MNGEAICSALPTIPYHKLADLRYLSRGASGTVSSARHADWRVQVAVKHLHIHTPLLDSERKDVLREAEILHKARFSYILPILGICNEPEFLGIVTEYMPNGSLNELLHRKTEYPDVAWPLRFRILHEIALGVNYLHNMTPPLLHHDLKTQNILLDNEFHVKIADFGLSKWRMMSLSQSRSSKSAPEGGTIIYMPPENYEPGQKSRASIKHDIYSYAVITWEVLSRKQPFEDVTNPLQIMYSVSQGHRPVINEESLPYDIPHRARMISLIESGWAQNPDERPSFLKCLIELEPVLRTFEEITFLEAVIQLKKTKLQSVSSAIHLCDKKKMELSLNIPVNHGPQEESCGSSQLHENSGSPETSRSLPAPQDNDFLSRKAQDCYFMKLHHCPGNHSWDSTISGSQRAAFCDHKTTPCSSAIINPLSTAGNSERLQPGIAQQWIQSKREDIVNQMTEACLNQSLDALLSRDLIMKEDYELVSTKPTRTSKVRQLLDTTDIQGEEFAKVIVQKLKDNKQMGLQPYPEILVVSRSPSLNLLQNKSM
Peroxisome proliferator-activated receptor gamma (Homo sapiens), sequence (P37231 whole entry, looked up): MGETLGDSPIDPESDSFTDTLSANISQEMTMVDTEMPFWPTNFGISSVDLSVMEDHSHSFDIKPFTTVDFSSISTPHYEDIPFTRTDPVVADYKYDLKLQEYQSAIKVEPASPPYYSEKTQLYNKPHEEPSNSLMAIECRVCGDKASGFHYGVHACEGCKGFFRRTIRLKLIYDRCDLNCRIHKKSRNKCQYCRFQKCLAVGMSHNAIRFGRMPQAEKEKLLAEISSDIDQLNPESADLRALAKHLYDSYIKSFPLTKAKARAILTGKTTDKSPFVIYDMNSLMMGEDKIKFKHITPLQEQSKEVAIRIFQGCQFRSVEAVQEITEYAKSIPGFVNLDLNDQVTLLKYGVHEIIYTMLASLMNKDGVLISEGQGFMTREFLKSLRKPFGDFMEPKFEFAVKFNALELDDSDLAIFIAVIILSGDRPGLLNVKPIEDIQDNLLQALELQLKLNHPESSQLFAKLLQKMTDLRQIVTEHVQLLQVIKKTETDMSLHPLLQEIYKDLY
Sphingosine 1-phosphate receptor 4 (Homo sapiens), sequence (O95977 whole entry, looked up): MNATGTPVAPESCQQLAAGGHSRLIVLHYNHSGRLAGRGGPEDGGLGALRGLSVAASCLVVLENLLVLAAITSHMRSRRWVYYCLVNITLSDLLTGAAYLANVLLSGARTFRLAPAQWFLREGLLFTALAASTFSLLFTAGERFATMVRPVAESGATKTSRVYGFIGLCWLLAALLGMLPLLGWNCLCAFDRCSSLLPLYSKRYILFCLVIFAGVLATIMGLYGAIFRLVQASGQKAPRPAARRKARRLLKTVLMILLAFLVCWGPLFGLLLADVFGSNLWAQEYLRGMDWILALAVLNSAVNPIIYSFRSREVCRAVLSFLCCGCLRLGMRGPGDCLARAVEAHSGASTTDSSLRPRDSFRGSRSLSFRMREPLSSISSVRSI
(Lyso)-N-acylphosphatidylethanolamine lipase (Mus musculus), sequence (Q8VD66 whole entry, looked up): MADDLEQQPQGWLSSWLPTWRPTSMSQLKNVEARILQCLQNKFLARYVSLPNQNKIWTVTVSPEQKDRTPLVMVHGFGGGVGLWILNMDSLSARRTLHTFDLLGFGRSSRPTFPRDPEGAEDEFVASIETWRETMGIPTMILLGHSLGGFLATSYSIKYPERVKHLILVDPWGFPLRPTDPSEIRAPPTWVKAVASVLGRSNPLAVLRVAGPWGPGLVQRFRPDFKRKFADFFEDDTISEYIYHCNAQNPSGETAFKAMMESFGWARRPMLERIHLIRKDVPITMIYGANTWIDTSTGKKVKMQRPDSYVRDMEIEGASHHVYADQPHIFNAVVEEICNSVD
Sphingosine 1-phosphate receptor 1 (Homo sapiens), sequence (P21453 whole entry, looked up): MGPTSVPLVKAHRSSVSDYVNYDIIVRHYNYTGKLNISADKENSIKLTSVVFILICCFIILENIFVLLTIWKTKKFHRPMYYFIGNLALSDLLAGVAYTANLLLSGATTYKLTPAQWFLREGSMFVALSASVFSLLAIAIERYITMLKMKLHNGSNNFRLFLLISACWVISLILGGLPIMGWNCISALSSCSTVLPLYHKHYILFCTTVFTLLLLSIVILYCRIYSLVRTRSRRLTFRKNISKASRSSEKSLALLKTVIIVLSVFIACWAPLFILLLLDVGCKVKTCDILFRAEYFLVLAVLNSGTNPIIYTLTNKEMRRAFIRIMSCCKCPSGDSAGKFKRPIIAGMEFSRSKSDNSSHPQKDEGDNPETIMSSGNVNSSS
COUP transcription factor 2 (Homo sapiens), sequence (P24468 whole entry, looked up): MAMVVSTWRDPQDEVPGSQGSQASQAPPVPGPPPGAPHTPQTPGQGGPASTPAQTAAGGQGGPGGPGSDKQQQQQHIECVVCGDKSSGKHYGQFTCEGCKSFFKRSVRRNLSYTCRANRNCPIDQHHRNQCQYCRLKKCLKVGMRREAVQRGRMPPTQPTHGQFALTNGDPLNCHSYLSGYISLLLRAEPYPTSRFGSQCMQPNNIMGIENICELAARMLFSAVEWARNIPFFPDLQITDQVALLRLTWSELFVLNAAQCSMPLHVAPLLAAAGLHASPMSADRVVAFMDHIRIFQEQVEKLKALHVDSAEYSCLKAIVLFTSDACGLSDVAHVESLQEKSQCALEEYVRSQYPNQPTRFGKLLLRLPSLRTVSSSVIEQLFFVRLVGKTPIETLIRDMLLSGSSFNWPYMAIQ
Photoreceptor-specific nuclear receptor (Homo sapiens), sequence (Q9Y5X4 whole entry, looked up): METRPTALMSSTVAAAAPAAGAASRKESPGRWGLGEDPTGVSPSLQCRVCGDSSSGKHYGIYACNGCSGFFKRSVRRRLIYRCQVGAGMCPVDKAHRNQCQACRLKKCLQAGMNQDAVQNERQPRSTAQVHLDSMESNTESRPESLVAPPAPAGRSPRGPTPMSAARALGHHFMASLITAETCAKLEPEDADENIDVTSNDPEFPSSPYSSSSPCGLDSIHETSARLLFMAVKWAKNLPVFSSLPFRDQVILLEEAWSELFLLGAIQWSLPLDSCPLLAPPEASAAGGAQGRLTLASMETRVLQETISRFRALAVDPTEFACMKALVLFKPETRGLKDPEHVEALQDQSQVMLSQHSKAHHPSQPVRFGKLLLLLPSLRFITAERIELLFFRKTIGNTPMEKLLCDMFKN

NNc1cccc(C=Cc2ccccc2)cc1=O
inactive: inhibition [3] -47.7%
active: inhibition [1] 47.8% | activation [2] 13.3% | inhibition [4] 33.8%

Cc1ccc(NC(=O)Nc2ccc3oc(C)nc3c2)cc1
active: activation (% of control) [5] 200%
inactive: activation (% of control) [6] 128% | activation (% of control) [7] 102%

Cc1cccc(-c2noc(-c3ccc(F)cc3)n2)c1
active: activation (% of control) [5] 222% | activation (% of control) [7] 119%
inactive: activation (% of control) [6] 133%

Cc1ccc(Cc2cnc(N)s2)o1
inactive: inhibition [8] 0.16% | inhibition [9] 2.57% | activation [2] 6.28% | inhibition [3] -22.6% | inhibition [4] 10.6%

CN(c1ccc(C(=O)NCCC2=CCCCC2)cc1)S(C)(=O)=O
active: activation (% of control) [5] 177% | activation (% of control) [7] 121%
inactive: activation (% of control) [6] 124%

CN(O)C(=S)c1ccccc1
active: inhibition [12] 97.2% | inhibition [15] 53% | inhibition [16] 62.5% | inhibition [17] 84.6%
inactive: inhibition [10] 5.28% | inhibition [11] 0.06% | inhibition [13] -14.5% | inhibition [14] -3.62% | inhibition [18] -6.65% | inhibition [19] -5.38% | activation [2] 0.55% | inhibition [3] -2.07% | inhibition [4] -6.13%

CCN(CC)CCCC(C)n1c2nc(=O)[nH]c(=O)c-2nc2cc(Cl)ccc21 (stereo not drawn)
active: inhibition [20] 38.1% | inhibition [21] 40% | inhibition [22] 44.4% | inhibition [4] 59.8%
inactive: inhibition [10] 12.3% | inhibition [11] 14.8% | inhibition [12] -0.12% | activation [2] 2.04% | inhibition [3] -7.01%

O=C1c2cccc3c([N+](=O)[O-])ccc(c23)C(=O)N1CC1CCCO1 (stereo not drawn)
active: inhibition [23] 82.5% | inhibition [24] 108% | inhibition [25] 112% | inhibition [26] 118% | inhibition [10] 45.8% | inhibition [11] 73.2% | inhibition [12] 56.5% | inhibition [20] 83% | inhibition [21] 70.6%

Cc1ccc2cc3cc(C(=O)N4CCCCCC4)oc3nc2c1
active: activation (% of control) [5] 224% | activation (% of control) [7] 137%
inactive: inhibition [27] 7.37% | activation (% of control) [6] 120% | inhibition [28] -42% | inhibition [29] -140%

CCN(CC)c1ccc2oc(=O)c(C)nc2c1
inactive: inhibition [23] 4.42% | inhibition [24] 4.01% | activation [30] 7.05% | activation [31] 6.29% | activation [32] 3.97%

Cc1nc(Cl)c2oc3ccccc3c2n1
active: inhibition [23] 39%
inactive: inhibition [24] 20.8% | inhibition [33] 7.72%
